# Measurements taken from PubChem BioAssay (EPA / NIEHS).
# Records with an inconclusive call do not appear. Activity calls are given as the source filed them. The calls were made as follows, unless noted: active = hit-call score of the fitted dose curve at least 0.9, where 1 is the maximum; inactive = score below 0.9.
# What was measured:
# [1] = read-out: Monokine induced gamma interferon (MIG), CXCL9 (gene 4283); assay: BSK_3C_MIG: BioMAP Diversity Plus: 3C Assay for Monokine induced gamma interferon (MIG) Biomarker Activity (AID 2283021); conditions: primary human endothelial cells (HUVEC); actives raise or lower the signal;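 as to AC50: MIG protein level measured by immunoassay in the treated endothelial cultures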
# Summary of the method: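 ELISA-measured MIG in dosed HUVEC 3C cultures at 24 h, analysed by bidirectional fitting with DMSO defining baseline activity.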
# [2] = BSK_3C_SRB: Viability Assessment in the BioMAP Diversity Plus: 3C Assay (AID 2283023); conditions: primary human endothelial cells (HUVEC);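 also: cells read 24 h after compound dosing; fitted both ways against DMSO so a hit may be signal rise or drop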
# Summary of the method: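 Overt cytotoxicity is gauged in parallel confluent HUVEC cultures by SRB total-protein staining at the time of biomarker measurement, 24 h after dosing. Gain or loss of signal is fitted versus DMSO.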
# [3] = read-out: Matrix Metallopeptidase 1 (MMP1), MMP1 (gene 4312); assay: BSK_BE3C_MMP1: BioMAP Diversity Plus: BE3C Assay for Matrix Metallopeptidase 1 (MMP1) Biomarker Activity (AID 2283024); conditions: primary human bronchial epithelial cells; actives raise or lower the signal
# Summary of the method: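 In this multiplexed primary-cell system, human bronchial epithelium received chemicals for 24 h before an ELISA for MMP1. Values reflect bidirectional fits normalised to the DMSO baseline.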
# [4] = BSK_3C_Vis: BioMAP Diversity Plus: 3C Assay for Morphology Visualization (AID 2283025); conditions: primary human endothelial cells (HUVEC);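 also: fitted both ways so gain or loss versus DMSO counts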;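 as to AC50: light microscopy image of cell morphology used as background control; cells imaged 24 h after dosing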
# Summary of the method: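 Light-microscopy morphology readout, 24 h exposure, human primary umbilical vein endothelium; analysed relative to DMSO with bidirectional fitting.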
# [5] = read-out: Pselectin, SELP (gene 6403); assay: BSK_4H_Pselectin: BioMAP Diversity Plus: 4H Assay for Pselectin Biomarker Activity (AID 2283026); conditions: primary human endothelial cells (HUVEC); actives raise or lower the signal
# Summary of the method: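 Bidirectional fits against DMSO gave the endpoint. Cells: primary human umbilical vein endothelium, chemical-treated for 24 h before ELISA detection of P-selectin.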
# [6] = BSK_4H_SRB: Viability Assessment in the BioMAP Diversity Plus: 4H Assay (AID 2283027); conditions: primary human endothelial cells (HUVEC);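 also: cells exposed to compound for 24 h before staining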;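 as to AC50: curves fitted both ways versus DMSO so AC50 may be loss or gain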
# Summary of the method: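 HUVEC, 24 h post-dose; 10% TCA fix, 0.1% SRB stain, A560 nm. Total protein = overt cytotoxicity, parallel to biomarker read. Bidirectional fit vs DMSO baseline.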
# [7] = BSK_BE3C_SRB: Viability Assessment in the BioMAP Diversity Plus: BE3C Assay (AID 2283028); conditions: primary human bronchial epithelial cells;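 also: measured 24 h after chemical dosing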;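 as to AC50: fitted both ways so AC50 may mark signal gain or loss versus DMSO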
# Summary of the method: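 SRB total-protein staining (0.1%, after TCA fixation) of chemically dosed human bronchial epithelial primary cells at 24 h; DMSO serves as the negative control for bidirectional curve fitting.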
# [8] = read-out: Thrombomodulin, THBD (gene 7056); assay: BSK_3C_Thrombomodulin: BioMAP Diversity Plus: 3C Assay for Thrombomodulin Biomarker Activity (AID 2283029); conditions: primary human endothelial cells (HUVEC); actives raise or lower the signal
# Summary of the method: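 In a multiplexed primary-cell system, human umbilical vein endothelium received chemical and was assayed 24 h later for thrombomodulin by ELISA. Parallel cultures were SRB-stained (0.1% SRB after 10% TCA fixation, read at 560 nm) to flag cytotoxicity.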
# [9] = target: human Vitamin D Receptor (VDR), VDR (gene 7421) (UniProt P11473); assay: ATG_VDR_TRANS: Attagene TRANS-FACTORIAL HepG2 Assay for human Vitamin D Receptor (VDR) (AID 2283022; active = hit-call score of the fitted dose curve at least 0.9, where 1 is the maximum)
# Summary of the method: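 Multiplexed TRANS reporter in HepG2; 24 h treatment; reporter mRNA by RT-PCR plus capillary electrophoresis; upregulation scored relative to DMSO.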
# Sequence of human Vitamin D Receptor (VDR), VDR (gene 7421) (P11473 whole entry, looked up): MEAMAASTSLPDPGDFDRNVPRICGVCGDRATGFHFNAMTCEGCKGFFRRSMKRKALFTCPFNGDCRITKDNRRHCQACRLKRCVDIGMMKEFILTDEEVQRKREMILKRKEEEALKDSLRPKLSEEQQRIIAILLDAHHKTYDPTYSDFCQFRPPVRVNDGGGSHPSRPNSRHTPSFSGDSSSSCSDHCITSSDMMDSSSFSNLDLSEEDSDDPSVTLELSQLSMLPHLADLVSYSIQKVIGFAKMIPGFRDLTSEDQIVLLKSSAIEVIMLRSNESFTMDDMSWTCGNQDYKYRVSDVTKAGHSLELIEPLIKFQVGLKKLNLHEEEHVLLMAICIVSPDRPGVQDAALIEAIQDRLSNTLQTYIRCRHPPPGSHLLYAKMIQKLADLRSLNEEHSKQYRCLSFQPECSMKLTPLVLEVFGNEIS
Compound,outcome [1],AC50 [2],outcome [3],outcome [4],outcome [5],outcome [6],outcome [7],outcome [8],outcome [9],AC50 [3],AC50 [4],AC50 [5],AC50 [6],AC50 [7],AC50 [8],outcome [2],AC50 [1]
CCCCOCCOCCOCc1cc2c(cc1CCC)OCO2,inactive,21 µM (active),inactive,inactive,inactive,inactive,inactive,inactive,,,,,,,,,
Cc1nn(C)c(Oc2ccccc2)c1C=NOCc1ccc(C(=O)OC(C)(C)C)cc1,inactive,9.91 µM (active),,,,,,,inactive,4.59 µM (active),15.2 µM (active),12.9 µM (active),16.3 µM (active),12 µM (active),5.41 µM (active),,
COC(=O)c1ccccc1S(=O)(=O)NC(=O)Nc1nc(OC(F)F)cc(OC(F)F)n1,inactive,,inactive,inactive,inactive,inactive,inactive,inactive,inactive,,,,,,,inactive,
CCOC(=O)C(C)Oc1ccc(Oc2nc3ccc(Cl)cc3o2)cc1 (centres undefined),inactive,,inactive,inactive,inactive,inactive,inactive,inactive,inactive,,,,,,,inactive,
CCNc1nc(N)nc(Cl)n1,inactive,,inactive,inactive,inactive,inactive,inactive,inactive,,,,,,,,inactive,
COCCO,inactive,,inactive,inactive,inactive,inactive,inactive,inactive,inactive,,,,,,,inactive,
O=C(Nc1ccc([N+](=O)[O-])cc1Cl)c1cc(Cl)ccc1O,inactive,0.589 µM (active),inactive,,,,,,,,,0.302 µM (active),0.516 µM (active),0.34 µM (active),0.148 µM (active),,
COc1nc(C)nc(NC(=O)NS(=O)(=O)c2ccccc2OCCCl)n1,inactive,,inactive,inactive,inactive,inactive,inactive,inactive,inactive,,,,,,,inactive,
CCC(O)=C1C(=O)CC(C(=O)O)CC1=O (centres undefined),inactive,,inactive,inactive,inactive,inactive,inactive,inactive,,,,,,,,inactive,
CCCCCCC(C)OC(=O)COc1nc(F)c(Cl)c(N)c1Cl (centres undefined),,30.1 µM (active),inactive,,,,inactive,inactive,inactive,,29.4 µM (active),30.8 µM (active),34.5 µM (active),,,,37.7 µM (active)
O=C(O)C1(C(=O)Nc2ccc(Cl)cc2Cl)CC1,inactive,,inactive,inactive,inactive,inactive,inactive,inactive,inactive,,,,,,,inactive,
CCOC(=O)COc1cc(-n2ncc(C(F)(F)F)c(C)c2=O)c(F)cc1Cl,inactive,,inactive,inactive,inactive,inactive,inactive,inactive,inactive,,,,,,,inactive,
CCOC(=O)C(C)Oc1ccc(Oc2cnc3cc(Cl)ccc3n2)cc1 (centres undefined),inactive,,inactive,inactive,inactive,inactive,inactive,inactive,,,,,,,,inactive,
CCCCC(CC)CN1C(=O)C2C3C=CC(C3)C2C1=O (centres undefined),inactive,16.9 µM (active),,inactive,inactive,inactive,,inactive,,15.9 µM (active),,,,17.3 µM (active),,,
OB(O)O,inactive,,inactive,inactive,inactive,inactive,inactive,inactive,inactive,,,,,,,inactive,
CCN(CC)C(=O)c1cccc(C)c1,inactive,,inactive,inactive,inactive,inactive,inactive,inactive,inactive,,,,,,,inactive,
COC(=O)c1ccc(I)cc1S(=O)(=O)NC(=O)Nc1nc(C)nc(OC)n1,inactive,,inactive,inactive,inactive,inactive,inactive,inactive,,,,,,,,inactive,
CCCCOC(=O)[C@@H](C)Oc1ccc(Oc2ccc(C(F)(F)F)cn2)cc1,inactive,,inactive,,inactive,inactive,inactive,inactive,,,39 µM (active),,,,,inactive,
CN(C)C(=O)Nc1ccc(Cl)c(Cl)c1,inactive,,inactive,inactive,inactive,inactive,inactive,inactive,,,,,,,,inactive,
COc1c(Cl)ccc(Cl)c1C(=O)O,inactive,,inactive,inactive,inactive,inactive,inactive,inactive,inactive,,,,,,,inactive,
CCOC(=O)c1ccc(O)cc1,inactive,,inactive,inactive,inactive,inactive,inactive,inactive,inactive,,,,,,,inactive,
